Assay outcomes as filed in PubChem.
The list is not random: actives were taken first. Their share in the collection is about 12%.
BAZ2B inh = BAZ2B (human) inhibition | Q9UIF8 | AlphaScreen BAZ2B-H3K14Ac peptide displacement | Potency, µM (top dose mostly 114 µM), usual class: inhibitors | 360,000 compounds, 4.4% hits | AID 504333; further: nearly all actives have a fitted effect of over 60% in size
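Inhibition is scored as reduced AlphaScreen emission. The BAZ2B/b-H3(5-23)K14Ac complex (50 nM each) in PBS pH 7.4, 0.01% Tween-20 meets compound (up to 110 uM) for 30 min at RT before bead addition.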
Sfp PPTase inh = Sfp phosphopantetheinyl transferase inhibition. Potency, µM, most hits filed as inhibitors. Q9F4F7. Biochemical Sfp PPTase activity, qHTS. 310,000 compounds, 3.5% hits;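 further: the enzyme is Sfp with the accession as filed and its product quenches rhodamine fluorescence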
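Step 1, compound plus 15 nM Sfp-PPTase, 15 min, room temperature. Step 2, add rhodamine-CoA (5 uM) and BHQ-2-YbbR (12.5 uM). Step 3, read 525/598 nm fluorescence at 0 and 30 min.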
G9a inh = inhibitors of human histone lysine methyltransferase G9a | Potency, µM (titrated, usually from 102 µM), most hits filed as inhibitors | 350,000 compounds, 8.8% hits | Q96KQ7 | G9a H3K9 monomethylation, AlphaScreen, 2 h | AID 504332; further: nearly all actives have a fitted effect of over 75% in size
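Quantitative HTS format: methyltransferase activity on a biotin-tagged H3K9 peptide is measured by AlphaScreen, using a rabbit anti-monomethyl-H3K9 antibody with streptavidin donor and anti-IgG acceptor beads. Final levels are 20 nM enzyme, 500 nM peptide, 20 uM SAM; 2 h RT.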
TDP1 inh = inhibitors of human tyrosyl-DNA phosphodiesterase TDP1; recombinant TDP1, AlphaScreen DNA substrate cleavage; Potency, µM (series often up to 130 µM), most hits filed as inhibitors; 350,000 compounds, 0.28% hits; further: nearly all actives have a fitted effect of over 40% in size
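Compounds were preincubated with Tdp1 (1 nM final) for 15 min at room temperature before substrate (15 nM final) started a 5 min reaction; beads (10 ug/ml final) were then added for 10 min before AlphaScreen detection.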
JMJD2A Tudor = inhibitors of human JMJD2A Tudor domain; O75164; AlphaScreen JMJD2A-Tudor / H3K4me3 peptide binding; Potency, µM (highest dose often 114 µM), most hits filed as inhibitors; 390,000 compounds, 4.4% hits; AID 504339; further: nearly all actives have a fitted effect of over 50% in size
Target sequence (O75164 whole entry, looked up, the tested form may be a part): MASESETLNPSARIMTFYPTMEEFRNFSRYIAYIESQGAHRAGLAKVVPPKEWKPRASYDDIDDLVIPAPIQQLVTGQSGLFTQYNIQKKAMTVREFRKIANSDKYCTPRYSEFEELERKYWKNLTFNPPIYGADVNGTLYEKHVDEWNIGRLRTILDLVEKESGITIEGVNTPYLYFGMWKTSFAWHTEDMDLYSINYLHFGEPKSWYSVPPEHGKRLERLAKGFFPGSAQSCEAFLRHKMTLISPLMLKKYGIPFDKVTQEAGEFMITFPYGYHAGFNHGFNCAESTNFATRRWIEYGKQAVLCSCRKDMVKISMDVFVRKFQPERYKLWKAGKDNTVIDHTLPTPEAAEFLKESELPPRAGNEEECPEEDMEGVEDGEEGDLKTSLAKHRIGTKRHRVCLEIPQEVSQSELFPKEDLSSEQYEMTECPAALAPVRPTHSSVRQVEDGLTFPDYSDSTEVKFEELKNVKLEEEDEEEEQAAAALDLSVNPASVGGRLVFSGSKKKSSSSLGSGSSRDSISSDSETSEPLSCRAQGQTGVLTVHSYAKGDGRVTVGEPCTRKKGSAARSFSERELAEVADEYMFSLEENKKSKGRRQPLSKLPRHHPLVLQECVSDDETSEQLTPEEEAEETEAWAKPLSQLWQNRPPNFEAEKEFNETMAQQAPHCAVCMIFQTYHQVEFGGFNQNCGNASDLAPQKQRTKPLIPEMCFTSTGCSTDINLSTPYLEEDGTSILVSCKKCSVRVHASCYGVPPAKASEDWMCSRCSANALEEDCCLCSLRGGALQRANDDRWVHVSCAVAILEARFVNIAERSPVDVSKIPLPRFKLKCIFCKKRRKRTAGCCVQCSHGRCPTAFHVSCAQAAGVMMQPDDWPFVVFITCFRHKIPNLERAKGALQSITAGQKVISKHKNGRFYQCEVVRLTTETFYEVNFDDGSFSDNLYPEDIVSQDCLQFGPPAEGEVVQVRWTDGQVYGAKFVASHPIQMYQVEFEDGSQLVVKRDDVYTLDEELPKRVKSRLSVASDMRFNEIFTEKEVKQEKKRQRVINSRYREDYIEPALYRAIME
HP1b binding inh = HP1-beta chromodomain-methylated histone interaction inhibition. AlphaScreen HP1-beta / biotin-H3K9me3 peptide binding. Potency, µM (doses to about 114 µM), hits mostly inhibitors. 390,000 compounds, 0.56% hits. AID 540317; further: nearly all actives have a fitted effect of over 70% in size
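AlphaScreen: HP1-beta (50 nM) preformed 30 min with biotin-H3(1-18)K9me3 peptide (50 nM) in PBS pH 7.4, 0.01% Tween-20. Compound added for 30 min at RT, then streptavidin donor/nickel chelate acceptor beads (10 ug/mL) for 30 min.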
Numbers stand for hits; n = inactive; u = inconclusive; x = not tested or not shown; [ ] = another dose, or the depositor's remark. The call rests on the fitted dose curve; in most records, active means well fitted curve in the direction sought with a large enough effect; inconclusive means small, poorly fitted or top-dose-only effect, or another doubt; inactive means no such curve, though single readings can be large; an effect the other way counts as inactive or inconclusive.

SMILES | BAZ2B inh | Sfp PPTase inh | G9a inh | TDP1 inh | JMJD2A Tudor | HP1b binding inh
COc1cccc(C(=O)NCCS(=O)(=O)N2CC(C)CC(C)C2)c1 (stereo not drawn) | n | x | 25µM | n[0.505 µM] | n | n
NC(=O)C1CCN(c2oc(-c3cccs3)nc2S(=O)(=O)c2ccc(Cl)cc2)CC1 | x | x | x | n | u | n
COc1cccc([C@@H]2Oc3ccc(OC)cc3C(=O)[C@H]2OC(=O)NC2CCCC2)c1 | x | n | x | n | x | x
O=c1[nH]c(Cc2ccccn2)nc2scc(-c3ccccc3Cl)c12 | n | n | x | n | n | n
COc1ccc(CNCc2ccc(F)cc2)c(OC)c1 | n | n | n | x | n | n
COC(=O)c1c(NC(=S)NN2CCN(C)CC2)sc2c1CCC(C)C2 (stereo not drawn) | u | u | 44.7µM | n | u | u
C/C=C(\C)[C@H](O)C[Si](C)(C)c1ccccc1 | x | n | x | n | x | x
COc1ccc(-c2csc(NC(=O)c3ccccc3NS(=O)(=O)c3ccc(F)c(F)c3)n2)cc1 | 45µM | n | n[12.7 µM] | n | 56µM | u
Cc1cc(C)nc(SCc2csc(N)n2)n1 | n | 35.5µM | 50.1µM | n | n | n
COc1ccc(O)c(/C=N/n2c(-c3ccco3)csc2=Nc2cccnc2)c1 | u | n | n | n | n | n
Cc1ccc2c(c1)sc(C)[n+]2CCCS(=O)(=O)[O-] | n | 1µM | u | n | n | n
Cc1cccc(C)c1OCc1cc(C(=O)N2CCN(c3ccc(F)cc3)CC2)no1 | n | n | n | n | n | n
O=C(Nc1ncnc2sc3c(c12)CCCC3)c1ccncc1 | n | n | 45µM | n | n | n
Cc1ccccc1OCCCCCn1ccnc1 | n | n | n | n | u | n
COc1ccc(C)cc1NC(=O)Nc1nnc(N2CCCCC2)s1 | n | x | n | n | n | n
COc1ccc(/C=N/NC(=O)c2ccncc2)c(OC)c1 | n | n | n | x | n | n
CC(C)(C)OC(=O)NCc1nnc(-c2cc3ccccc3[nH]2)o1 | x | x | x | n | n | x
COc1ccc(-c2nnc(SCC(=O)NC3CCCC3)nc2-c2ccc(OC)c(OC)c2)cc1OC | n | x | n | n | n | n
Nc1cc(-c2ccccc2)ccc1O | u | n | 22µM | n | u | n
COc1ccc(S(=O)(=O)NCC(c2ccc(N(C)C)cc2)N2CCc3ccccc32)cc1F (stereo not drawn) | 11.2µM | x | n[12.7 µM] | n | 20µM | u
Cc1ccc(Nc2nnc(SCC(=O)Nc3cccc(S(=O)(=O)NC4=NCCCCC4)c3)s2)c(C)c1 | n | n | 40µM | n | n | n
COc1ccc(CN(Cc2ccccc2)S(=O)(=O)c2ccccc2)cc1COc1ccc(NC(C)=O)cc1 | x | x | x | n | n | x
COc1ccc(/C=N/n2cnn(Cc3ccccc3Cl)c2=S)cc1 | n | 25.1µM | 28.2µM | n | n | u
Cc1cc(C)cc(-n2cc(C(=O)O)c(=O)cc2C)c1 | 79µM | n | 28µM | n | n | n
Cc1c(NC(=O)CSc2n[nH]c(=O)n2-c2ccccc2)c(=O)n(-c2ccccc2)n1C | n | n | n | n | 22.4µM | u
SMILES | BAZ2B inh | Sfp PPTase inh | G9a inh | TDP1 inh | JMJD2A Tudor | HP1b binding inh
C/C(=N/NC(=O)c1ccccc1)C1=C(O)CC(C)(C)CC1=O | n | n | x | n | n | n
O=C(NCc1nnc(-c2cc3ccccc3[nH]2)o1)c1ccccc1 | x | x | x | n | n | x
COc1ccc2c(c1)C(=O)c1ccccc1CO2 | n | 28µM | n | x | n | n
Cc1ccccc1Nc1nnc(-c2ccc(C)c(S(=O)(=O)N3CCN(C)CC3)c2)c2ccccc12 | n | x | n | x | n | n
CS(=O)(=O)NCCCCCCNS(C)(=O)=O | n | n | 50.1µM | n | n[11.4 µM] | n
CCOC(=O)c1c(NC(=S)Nc2ccc(OC)cc2)sc2c1CCC2 | u | u | n | n | n | u
CC(=O)c1ccc(N2CCN(S(=O)(=O)c3ccc4c5c3CC(=O)N5CC(C)S4)CC2)cc1 (stereo not drawn) | n | n | 44.7µM | n | n | n
c1ccc(-c2cn(C[C@H]3CC[C@@H]([C@@H]4CC[C@H](Cn5cc(-c6ccccn6)nn5)O4)O3)nn2)nc1 | 0.71µM | n | u | x | 3.2µM | n
O=C1C(=O)N(CCO)C(c2ccccc2)/C1=C(\O)c1ccccc1 (stereo not drawn) | n | n | u | n | n | n
CCOC(=O)N1CCN(C2=C(NS(=O)(=O)c3ccccc3)C(=O)c3ccccc3C2=O)CC1 | 32µM | n | 35µM | n | u | u
CCC(=O)Nc1ccc2c(c1)ncn2CCc1ccccc1 | n | n | n[2.33 µM] | x | n | n
COc1ccc(C(=O)CSc2nnc(CNC(=O)c3ccccc3)n2C)cc1 | n | n | x | n | n | n
CCOc1ccc(N=C/C=C/c2ccccc2)c(O)c1 | 35µM | 50µM | 50µM | n | 56µM | u
Cc1ccc(OCC(=O)N(Cc2ccco2)Cc2ccc(C)o2)cc1 | n | x | n | n | u | n
COc1ccc(CCNC(=O)CNCC2CCCCC2)cc1OC | 56µM | n | n | x | 25µM | u
CC(C(=O)NN=C(c1ccccc1)c1ccccc1)N1CCOCC1 (stereo not drawn) | n | n | n | n | n | n
CCOC(=O)c1c(C)n(C)c2ccc(O)c(CN3CCN(C)CC3)c12 | x | n | u | n | n | n
O=C(CN1C(=O)NC(c2ccccc2)(c2ccccc2)C1=O)NCc1ccc(F)cc1 | x | x | x | n | n | n
O=S(=O)(c1ccccc1)N1CCC(N2CCN(c3ccccc3)CC2)CC1 | n | n | n | n | x | x
COc1ccc(OC)c(NC(=O)CCN2CC(C)OC(C)C2)c1 (stereo not drawn) | n | n | n | n | n | n
COc1ccccc1CN1CCC(CNC(=O)c2cnn(-c3ccc(Cl)cc3)c2C2CCN(C(=O)OC(C)(C)C)CC2)CC1 | n | x | n | n | n | n
COc1ccccc1/C=C1\SC(=S)N(CCC(=O)N2CCCCC2CCO)C1=O (stereo not drawn) | n | n | u | n | u | n
O=C(C(F)C(F)(F)F)N1CCN(c2ccccc2)CC1 (stereo not drawn) | n | n | n | n | n | n
CCc1ccc(CN2CCC(Oc3ccc(C(=O)NCc4ccccn4)cc3)CC2)o1 | n | n | u | n | n | n
Cc1ccc(-n2ncc3c(Nc4ccc5c(c4)OCCO5)ncnc32)cc1C | n | x | n | n | n | n
